# Screening data deposited in PubChem by National Center for Advancing Translational Sciences (NCATS).
# SW480 rerep = inducers of DNA re-replication in SW480 colon cancer cells; SW480 DNA re-replication, Hoechst DNA content imaging, 48 h; Potency, µM (series often up to 46.1 µM), hits mostly activators; 1.8% of 340,000 active; note: nearly all actives have a fitted effect of over 55% in size
#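 SW480 cells exposed to compounds for 48 hr at 37 C, 5% CO2, then Hoechst-stained 40 min. Nuclear DNA content imaged by fluorescence scanning (405 nm excitation, 500-530 nm emission); re-replication scored as increased high-intensity nuclei.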
# KCNH2 3.1 inh = inhibitors of human KCNH2 3.1 potassium channel isoform; U2OS KCNH2 3.1, thallium flux FluxOr; hits give low values; activity change, % (tested at about 1.8 µM); 0.95% of 340,000 active; AID 720553;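 active = maximum activity change below -70%; inconclusive = maximum activity change from -70% to -50%; inactive = maximum activity change above -50%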;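 note: thallium influx rate constant from kinetic fluorescence after stimulation buffer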
#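 Channel expression came from 3.1 mutant virus (1.77 x 10^8 /mL) applied to suspended U2OS cells for 4 h. Flux was tracked with FluxOr dye plus Red40 quencher, and kinetic rate constants normalized to controls.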
# KCNH2 WT inh = inhibitors of human wildtype KCNH2 potassium channel | U2OS, BacMam KCNH2, thallium flux FluxOr; hits give low values | activity change, % at 1.84 µM | 0.37% of 340,000 active | AID 720551;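 active = maximum activity change below -70%; inconclusive = maximum activity change between -70% and -50%; inactive = maximum activity change above -50%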
# Target sequence (Q12809 whole entry, looked up): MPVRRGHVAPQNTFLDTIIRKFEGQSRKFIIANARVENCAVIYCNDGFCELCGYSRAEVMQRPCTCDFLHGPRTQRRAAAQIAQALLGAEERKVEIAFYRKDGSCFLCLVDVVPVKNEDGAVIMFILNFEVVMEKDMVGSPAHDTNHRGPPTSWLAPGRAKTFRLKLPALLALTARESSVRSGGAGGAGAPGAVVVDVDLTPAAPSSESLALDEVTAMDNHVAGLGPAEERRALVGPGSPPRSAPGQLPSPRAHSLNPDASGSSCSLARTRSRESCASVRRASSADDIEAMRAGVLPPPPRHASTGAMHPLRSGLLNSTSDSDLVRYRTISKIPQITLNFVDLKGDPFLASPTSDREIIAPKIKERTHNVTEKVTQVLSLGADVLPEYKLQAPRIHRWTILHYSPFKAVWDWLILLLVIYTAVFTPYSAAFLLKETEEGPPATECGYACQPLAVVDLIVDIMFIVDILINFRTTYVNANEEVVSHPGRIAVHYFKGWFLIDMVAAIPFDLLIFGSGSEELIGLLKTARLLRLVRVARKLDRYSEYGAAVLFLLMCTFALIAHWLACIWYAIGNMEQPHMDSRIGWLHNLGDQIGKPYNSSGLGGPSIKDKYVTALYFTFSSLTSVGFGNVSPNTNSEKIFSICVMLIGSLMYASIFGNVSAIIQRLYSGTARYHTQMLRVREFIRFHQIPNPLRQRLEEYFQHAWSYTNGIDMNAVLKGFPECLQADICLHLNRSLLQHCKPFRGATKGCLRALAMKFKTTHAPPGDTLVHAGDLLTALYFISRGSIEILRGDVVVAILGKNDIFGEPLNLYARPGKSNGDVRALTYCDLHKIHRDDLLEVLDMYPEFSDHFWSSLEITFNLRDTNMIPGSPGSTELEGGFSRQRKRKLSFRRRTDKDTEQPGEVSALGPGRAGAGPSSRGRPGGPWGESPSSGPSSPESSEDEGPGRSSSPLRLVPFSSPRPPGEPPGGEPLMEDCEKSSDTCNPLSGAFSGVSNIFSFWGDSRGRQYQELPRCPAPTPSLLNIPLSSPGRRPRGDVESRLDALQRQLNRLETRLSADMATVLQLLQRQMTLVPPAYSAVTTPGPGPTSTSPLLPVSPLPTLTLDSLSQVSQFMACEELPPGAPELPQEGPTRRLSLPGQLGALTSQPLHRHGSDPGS
#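 U2OS cells transduced with wild-type KCNH2 virus are loaded with FluxOr dye for 45 min, and thallium flux is measured in kinetic reads before and after stimulation buffer. Rate constants are normalized to DMSO controls.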
# KB-V1 MDR tox = KB-V1 MDR subline cytotoxicity; KB-V1 MDR cells viability, CellTiter-Glo, 72 h; Potency, µM (top dose mostly 46.1 µM), usual class: cytotoxic; 3.4% of 400,000 active; note: nearly all actives have a fitted effect of over 60% in size
#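 Luminescent ATP read-out (CellTiter-Glo, 10 min) measures survival of drug-selected KB-V1 MDR cells after 72 h, 37 degrees C compound exposure. Medium: phenol-red-free DMEM, 10% FBS. Values from fitted concentration-response curves.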
# KB-3-1 tox = kills parental KB-3-1 adenocarcinoma cells | Potency, µM (doses to about 46.1 µM), actives largely listed as cytotoxic | KB-3-1 viability, CellTiter-Glo ATP luminescence, 72 h | 1.4% of 400,000 active | AID 1347075; note: nearly all actives have a fitted effect of over 60% in size
#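 72 h, 37 °C compound treatment of KB-3-1 parental cells; CellTiter-Glo added, 10 min, luminescence read. Data corrected against DMSO-only plates and normalized before curve fitting.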
# MCF10A rereplic = inducers of DNA re-replication in MCF 10A breast cells; 2.9% of 350,000 active; AID 624296; Potency, µM (highest dose often 46.1 µM), most hits filed as activators; MCF 10A DNA re-replication, Hoechst nuclear intensity, 48 h; note: nearly all actives have a fitted effect of over 50% in size
# Hits are given with their value; n = inactive; u = inconclusive; x = no result shown; ! = not active in a repeat. An excerpt weighted towards active compounds, which were near 7.6% of everything screened. Unless noted, calls come from the whole dose curve; as a rule, active = well fitted curve in the direction sought with a large enough effect; inconclusive = small, poorly fitted or top-dose-only effect, or another doubt; inactive = no such curve, though single readings can be large; an effect the other way counts as inactive or inconclusive.
SMILES,SW480 rerep,KCNH2 3.1 inh,KCNH2 WT inh,KB-V1 MDR tox,KB-3-1 tox,MCF10A rereplic
O=C(NCCc1ccc(C(F)(F)F)cc1)C1CCC(=O)N(CCc2cccc(F)c2)C1 (stereo not given),n,n,n,u,n,u
COc1ccc(-c2cc(C(=O)N3CCN(c4ccccc4)CC3)no2)cc1,n,n,n,21µM!,u,u
CCC(C)NC(=O)c1ccccc1NC(=O)c1ccc(CSc2ccccc2)cc1 (stereo not given),n,n,n,12µM,n,u
CC(=O)Nc1ccc(NC2=Nc3ccccc3N3C2=Nc2c(c(C)nn2-c2ccccc2)C3c2ccccc2)cc1 (stereo not given),u,n,n,u,8.2µM,u
O=C(CCc1ccccc1)OCCN1CCOCC1,n,n,n,n,n,n
CCOC(=O)C1=C(O)c2ccccc2C(=O)/C1=C\c1ccc(C)cc1,u,n,n,u,u,21µM
COc1ccc(/C=N/OCC(=O)NC(c2ccccc2)c2ccccc2)cc1OC,n,n,n,2.3µM,u,n
COc1ccc(S(=O)(=O)c2cn(CC(=O)Nc3ccccc3)c3ccc(Cl)cc3c2=O)cc1,x,x,x,n,n,x
COc1ccc(N2C(=O)CC(c3cc(OC)c(OC)c(OC)c3)CC2=O)cc1,u,n,n,n,n,u
COc1ccc(CNC(=O)C2CCCN(S(=O)(=O)c3ccc4c(ccn4C)c3)C2)c(OC)c1 (stereo not given),x,x,x,n,n,x
COc1ccccc1NC(=O)CSc1nc(O)cc(=O)n1-c1ccccc1OC,n,n,n,n,n,14.6µM
O=C(Nc1cccc(Cl)c1)N(Cc1nc2ccccc2c(=O)[nH]1)Cc1cccs1,n,n,n,16.4µM,n,n
COc1cc(N2C(=O)C=CC2=O)ccc1N1C(=O)C=CC1=O,13µM,x,n,u,18.4µM,6.51µM
Cc1ccc(-c2nn(-c3ccc(F)cc3)cc2C(=O)NC2CCC(O)CC2)cc1 (stereo not given),n,n,n,n,n,n
CC(C(=O)NCC1CCCCC1)N(C)CC(=O)Nc1ccc(N2CCOCC2)cc1 (stereo not given),n,n,n,u,n,n
CC(=O)N1c2ccc(S(=O)(=O)NCCC(=O)NCc3ccc(F)cc3)cc2CC1C (stereo not given),n,n,n,n,n,n
O=S(=O)(c1ccccc1)N1CCN(c2cc(-c3ccccc3)nc3ncnn23)CC1,n,n,n,u,n,n
Cc1ccc(C)c(OCCn2cc(/C=C(/C#N)C(=O)NCC3CCCO3)c3ccccc32)c1 (stereo not given),n,n,n,15µM,n,u
CC(C)Oc1ccc(C(=O)CCN2CCOCC2)cc1,u,n,n,u,n,u
CCOC(=O)C(C)Sc1nc2c(c(-c3cccs3)c1C#N)CCC2 (stereo not given),n,n,n,n,n,16µM
CCOC(=O)C1CCN(C(=O)COC(=O)c2c(C)c(CC)nc3ccccc23)CC1,n,n,n,u,n,n
OC(CN1CCCCC1)CN(c1ccccc1)c1ccccc1 (stereo not given),n,-183,n,n,n,n
Cc1ccc(S(=O)(=O)N2CCCc3cc(NC(=O)c4ccc(Cl)cc4)ccc32)cc1,x,x,x,n,n,x
Cc1cc(/C=N/NC(N)=S)c(C)n1-c1ccc(Br)cc1,n,n,n,u,n,u
CCOc1ccc(NS(=O)(=O)CC23CCC(CC2=O)C3(C)C)cc1 (stereo not given),n,n,n,18.4µM,n,n
SMILES,SW480 rerep,KCNH2 3.1 inh,KCNH2 WT inh,KB-V1 MDR tox,KB-3-1 tox,MCF10A rereplic
CCOC(=O)c1c(C)[nH]c(C)c1S(=O)(=O)N1CCC(C(=O)N2CCN(c3cccc(C)c3)C(C)C2)CC1 (stereo not given),x,x,x,n,n,x
Cc1nnc(SCC(=O)N(Cc2ccccc2)C(C)(C)C)[nH]c1=O,n,n,n,n,n,n
Cn1nnnc1Sc1ncnc2scc(-c3ccc(C(F)(F)F)cc3)c12,n,x,x,18.4µM,u,2.06µM
CCCOc1ccc2nc(NC(=O)OC)[nH]c2c1,2.91µM,x,x,x,x,4.61µM
CCC(Sc1nc2cc(OC)c(OC)cc2c(=O)n1CCc1ccc(S(N)(=O)=O)cc1)C(=O)NCCOC (stereo not given),n,n,n,n,n,u
COCCNC(=O)C12CC3CC(C1)CC(c1ccccc1)(C3)C2,n,n,n,n,n,n
Cc1cc(/C=N/n2cnnc2)c(C)n1-c1ccc(OCc2ccc(Cl)cc2)cc1,n,n,n,3.7µM,8.2µM,u
CCOc1cccc(C2C=C(c3ccc4c(c3)OCO4)NC(c3ccc(Cl)cc3)N2)c1O (stereo not given),x,x,x,n,10µM,x
Cn1c(SCC(=O)c2ccc(F)cc2)nnc1-c1ccccc1Br,x,x,x,23µM,u,x
OCC1O[C@H](Oc2ccc(O)cc2)C(O)C(O)C1O (stereo not given in full),n,x,x,x,x,n
CN1CCN(CC(=O)Nc2c(C(=O)c3ccccc3)oc3ccccc23)CC1,u,-106,-101,n,n,n
Cc1ccc2nc(-c3ccccc3)cc(C(=O)N(C)CC(=O)Nc3ccccc3Br)c2c1,n,n,n,20.6µM,u,u
N=c1c(C(=O)NCCc2ccccc2)cc2c(=O)n3ccccc3nc2n1Cc1ccco1,18µM,n,n,u,n,9.2µM
O=C(Nc1ccc2ccccc2c1)Nc1nnc(-c2ccccc2Cl)s1,x,x,x,n,n,x
O=C(N/N=C/c1cccnc1)c1cccc(Cl)c1,n,n,n,u,n,n
CN(Cc1ccccc1)C(=O)C1CCCN(Cc2cccc(Cl)c2)C1 (stereo not given),n,n,n,n,u,0.29µM
CCc1cccc(NC(=O)C2CC2c2ccccc2)c1 (stereo not given),n,n,n,n,n,n
CCOc1cc(/C=C2\N=C(C)OC2=O)cc(Br)c1OCC(=O)OC,12µM,n,n,n,n,9.2µM
CNC(=O)CSc1nc2ccccc2c(=O)n1-c1cc(OC)ccc1OC,n,n,n,n,n,n
CC(=O)c1ccc(OCCCC(=O)Nc2cccc(S(=O)(=O)N3CCCCC3)c2)cc1,n,n,n,x,x,n
COc1cccc(/C=N/Nc2nn3cnnc3c3ccccc23)c1O,u,n,n,n,n,u
Oc1ccc(Nc2nc(-c3ccc(O)cc3)cs2)cc1,u,n,n,n,u,13µM
O=C(Nc1ccc2snnc2c1)Nc1cccc2ccccc12,n,n,n,u,21µM,u
CCCc1cc(CN2CCOCC2)c(O)c(CN2CCOCC2)c1O,u,x,n,u,n,14.6µM
Cc1ccc(/C=C2\SC(=O)N(CCC(=O)N3CCN(C)CC3)C2=O)cc1,n,n,n,u,n,13µM
CCn1nnc(NC(=O)c2ccc([N+](=O)[O-])o2)n1,u,n,n,n,u,15µM
COc1cc(OC)cc(-c2sc3ccc(OC)cc3c2-c2ccc(OCCN3CCCCC3)cc2)c1,u,n,n,n,n,18µM
